High-throughput results from PubChem.
Mcl1 Noxa PPI = Mcl-1/Noxa interaction inhibition | TR-FRET Mcl-1/Noxa peptide binding, 2 h | 1.5% of 220,000 active | inhibition, % at 21.7 µM | Q07820;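 active means compounds that cut the protein-peptide binding signal by more than 50% relative to plate controls in a single-dose test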;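 further: His-tagged Mcl-1 with rhodamine Noxa BH3 peptide and terbium anti-His antibody; 0% = Mcl-1 plus Noxa peptide wells and 100% = peptide-only wells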
Target sequence (Q07820 whole entry, looked up): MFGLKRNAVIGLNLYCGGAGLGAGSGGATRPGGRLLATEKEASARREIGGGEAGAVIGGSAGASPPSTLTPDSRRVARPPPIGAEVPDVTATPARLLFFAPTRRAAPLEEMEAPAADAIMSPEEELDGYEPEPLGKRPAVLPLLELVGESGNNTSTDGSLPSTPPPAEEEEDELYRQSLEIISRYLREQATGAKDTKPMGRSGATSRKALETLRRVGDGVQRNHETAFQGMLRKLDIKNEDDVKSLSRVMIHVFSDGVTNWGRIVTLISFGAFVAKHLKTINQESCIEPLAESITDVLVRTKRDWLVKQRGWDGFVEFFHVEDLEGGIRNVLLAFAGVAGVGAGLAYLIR
Hck Nef HTS = human Hck-Nef kinase inhibition. Recombinant Hck-YEEI plus Nef, Z-Lyte FRET kinase assay. inhibition, % at 20 µM. 0.68% of 220,000 active. AID 463187;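 active means Hck-Nef kinase inhibition above about 50%, limit read from the data; inactive means inhibition below that limit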;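 further: 0% = DMSO with Hck plus Nef and 100% = Hck alone without Nef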
Mcl1-Bid inh = disrupts binding of human Mcl-1 to Bid peptide | Q07820 | TR-FRET Mcl-1/Bid-Dy647 peptide binding, 1536-well | inhibition, % at 21.7 µM | 0.97% of 220,000 active | AID 1021;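 active means compounds that cut the binding signal by more than half at the single screening dose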;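 further: His-tagged Mcl-1 with europium anti-His antibody binding Bid BH3 peptide; 0% = Mcl-1 plus peptide wells and 100% = peptide-only wells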
Mcl-1 Bim block = human Bim-Mcl-1 interaction inhibition | Q07820 | AID 1009 | Bead-based flow cytometry, Bim peptide-Mcl-1 binding | 0.1% of 190,000 active | inhibition, % at 10 µM; in the data active means inhibition above about 40%;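 further: 0% = no compound tracer wells and 100% = peptide blocker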
14-3-3 Bad inh = disrupts binding of bovine 14-3-3 zeta to phospho-Bad peptide; 0.71% of 220,000 active; TR-FRET 14-3-3zeta/Dy647-pBad peptide displacement, 1 h; AID 781; inhibition, % at 21.7 µM; P63103;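 active means inhibition above about 70%, limit read from the data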;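 further: 0% = full 14-3-3 plus peptide FRET controls and 100% = background without 14-3-3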
eIF4E 4G PPI = inhibitors of eIF4E and eIF4G interaction in translation initiation | 0.37% of 220,000 active | TR-FRET eIF4E-eIF4GI(517-606) binding, 2 h | inhibition, % at 21.7 µM | P63073+Q04637 | AID 782;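 active means inhibition above about 30%, limit read from the data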;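 further: 0% = full FRET control wells and 100% = background wells lacking eIF4GI fragment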
* hit, by the source's call; / = no result shown; [ ] = dose if it differs, or a comment. A selection: hits, their analogues and other compounds. The true share with any hit is near 3.5%.

SMILES	Mcl1 Noxa PPI	Hck Nef HTS	Mcl1-Bid inh	Mcl-1 Bim block	14-3-3 Bad inh	eIF4E 4G PPI
Clc1ccc(C2=NNC(=NCc3ccc4c(c3)OCO4)SC2)cc1	62*	1	10	-4	21	-4
COc1ccc(/C=N/NC(=O)c2ccc(CN3C(=O)c4cccc5cccc3c45)cc2)cc1O	61*	-45	11	3	-2	1
Cc1cccn2c(=O)c3cc(C(=O)NCC4CCCO4)n(C)c3nc12 (stereo unspecified)	/	30	/	/	/	/
O=C(CSc1n[nH]c(=O)n1-c1ccc2c(c1)OCCO2)Nc1ccccc1	3	13	3	/	-17	-9
CN1CCN(c2ccc(C(=O)c3cn(-c4ccc(F)c(Cl)c4)nn3)cc2)CC1	15	3	18	-3	76*	-8
c1ccc(COc2ccccc2CNC23CC4CC(CC(C4)C2)C3)cc1	0	-8	-13	1	-5	0
Cc1ccc(CN2CCCC(CO)(Cc3ccccc3C)C2)s1 (stereo unspecified)	-4	12	-41	0	-2	0
CCN(c1ccccc1)S(=O)(=O)c1ccc(Cl)c(C(=O)N(CC2CCCO2)C2CCS(=O)(=O)C2)c1 (stereo unspecified)	12	21	-11	-2	-18	-2
CCS(=O)(=O)N1Cc2ccccc2CC1C(=O)OCC(=O)N(C(C)C)C(C)C (stereo unspecified)	70*	3	-25	0	-16	-7
COc1cc(/C=C2\SC(c3ccc(C)cc3)=NC2=O)cc(OC)c1O	51*	2	-23	-3	-8	7
COc1ccc(C(=O)NNC(=O)C2CCCN(C3CC(=O)N(c4ccccc4)C3=O)C2)cc1 (stereo unspecified)	9	20	-21	/	-1	4
CC(CCc1ccccc1)NC(=O)CN1C(=O)NC2(CCCCC2)C1=O (stereo unspecified)	6	-69	-13	0	-2	-3
CSc1nc(-c2ccco2)nn1S(=O)(=O)c1ccccc1	23	0	-6	-1	81*	20
COc1ccc(Cn2c(O)c(C=Nc3ccc(O)cc3)c3ccccc3c2=O)cc1	31	-1	-43	0	-16	-2
COc1ccc(/C=N/n2cncn2)cc1Cn1cc([N+](=O)[O-])cn1	24	-1	-2	/	6	-2
O=C(NNc1nc2cc3c(cc2s1)OCO3)c1cccc(F)c1	38	-5	-26	-3	-3	5
N#Cc1cc([N+](=O)[O-])cnc1NCC(O)CO (stereo unspecified)	6	-1	-23	-1	-1	8
CC1CCN(C(=S)c2ccccc2O)CC1	16	-1	-36	0	-8	31*[fluorescence artefact?]
Cc1ccc(-n2c(C)nc3oc4ccccc4c(=O)c3c2=O)cc1	65*	2	-8	0	9	12
O=C(Nc1nn[nH]n1)c1cccc(Oc2ccccc2)c1	-10	-8	-17	-4	11	1
Cc1ccc(S(=O)(=O)Nc2nc3ccccc3nc2Nc2cccc(S(=O)(=O)N3CCCC3)c2)cc1	28	-3	9	0	2	4
C=CCn1c(=S)[nH]c2sc3c(c2c1=O)CCC3	56*	6	-56	-4	9	-1
N=C1C(c2nc(-c3ccc(Cl)cc3)cs2)=C(O)CN1NC(=O)c1ccc(O)cc1	47	45	-26	/	77*	-11
COc1cc(/C=C2\SC(=Nc3ccc(O)cc3)NC2=O)cc(OC)c1O	62*	30	-31	0	-1	9
COc1ccc(-c2csc(Nc3ccc(S(=O)(=O)Nc4cc(OC)nc(OC)n4)cc3)n2)cc1	39	1	-15	-2	-19	6
Nc1oc2ccccc2c(=O)c1C=O	8	-2	-6	-2	-4	1
Cc1ccc(-c2noc(N=O)c2NO)cc1	12	-19	-24	/	-2	2
COCCn1nnnc1C(c1ccc2ncccc2c1)N1CCc2ccccc21 (stereo unspecified)	22	5	-84	0	2	-4
O=C(c1cccn2c(=O)c3ccccc3nc12)N1CCN(Cc2ccc3c(c2)OCO3)CC1	11	4	-29	-2	/	/
O=C(CN1C(=O)S/C(=C\c2ccc(Cl)cc2)C1=O)NNC(=O)c1ccccc1O	65*	6	82*	-6	77*[fluorescence artefact?]	33*
